# Assay results from PubChem BioAssay (EPA / NIEHS).
# Several values for one entry are separate records, joined by “and”; a condition that tells them apart may be missing. Identical values can stand only once. Records with an inconclusive call do not appear. The source holds several records for some structures; these can differ, active in one and inactive in another. Activity calls are given as the source filed them. How the source made its calls: active means hit-call score of the fitted dose curve at least 0.9, where 1 is the maximum; inconclusive means response in the unintended direction; inactive means score below 0.9.
# Tested on: zebrafish Estrogen Receptor (ER2a), gene 317734
# Experiment: ATG_zfER2a_XSP2: Attagene TRANS-FACTORIAL Multi-Species (XSP2) HepG2 Assay for zebrafish Estrogen Receptor (ER2a) (AID 2283818);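 further: hits raise reporter mRNA so AC50 reflects activation of zebrafish ER2a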
# Method: ATG_XSP2_multi-species_TRANS is a cell-based, multiplexed assay created by modifying the existing Attagene TRANS-FACTORIAL system to include a panel of nuclear receptors from some or all the following species: human (Homo sapiens), mouse (Mus musculus), frog (Xenopus laevis), zebrafish (Danio rerio), chicken (Gallus gallus), and turtle (Chrysemys picta). The ECOTOX-FACTORIAL format uses HepG2, a human liver cell line, with measurements taken at 24 hours after chemical dosing in a 24-well plate. Xsp2 included 3 nM 6-alpha-fluorotestosterone and 1.5 nM norgestrel to stimulate the androgen receptor.ATG_zfER2a_XSP2 is one of 29 assay components measured or calculated from the ATG_XSP2_multi-species_TRANS assay. It is designed to make measurements of mRNA induction, a form of inducible reporter, as detected with fluorescence intensity signals by Reverse transcription polymerase chain reaction (RT-PCR) and Capillary electrophoresis technology.The assay endpoint ATG_zfER2a_XSP2 was analyzed in the positive analysis fitting direction relative to DMSO as the negative control and baseline of activity. Using a type of inducible reporter, measures of mRNA for gain-of-signal activity can be used to understand the reporter gene at the transcription factor-level as they relate to the gene ER. Furthermore, this assay endpoint can be referred to as a primary readout, because this assay has produced multiple assay endpoints where this one serves a reporter gene function. To generalize the intended target to other relatable targets, this assay endpoint is annotated to the nuclear receptor intended target family, where the subfamily is steroidal.
# Human liver HepG2 cells are transiently transfected with multiple reporter transcription units (MRTUs) in 6-well plates using FuGene 6 reagent (Roche; 3 ml FuGene/1 mg DNA). The MRTU constructs are regulated by a cis-regulating element (promoter). […] A major difference between the CIS and TRANS system is that in CIS activities of endogenous TFs are measured, whereas the TRANS assay evaluates changes in activities of exogenous, chimeric NR-Gal4 proteins. […] At the end of 24 hour incubation, total RNA was isolated using TriZol reagent (Invitrogen). The isolated RNA is then reverse-transcribed using oligo(dT) primer and Mo-MLV reverse transcriptase (Invitrogen) with DNAse I (Ambion) treatment for 30 min. The one-tenth of the produced cDNA was amplified by PCR using Taq DNA polymerase (Invitrogen) and two reporter sequence-specific primers. The PCR products were fluorescently labeled by primer extension with 6-arboxyfluorescein (6-FAM) 5'-labeled reporter sequence-specific primer (2 min at 95 C, 20 s at 68 C and 10 min at 72 C) and these products were digested with 5U of HpaI (New England Biolabs) for 2h at 37 C. The fragments were purified using Qiaquick PCR columns (Qiagen), analyzed on an ABI 3130xL genetic analyzer (Applied Biosystems) with peak positions identified by using a set of X-rhodamine (ROX)-labeled MapMarker1000 molecular weight standards (BioVentures). The raw capillary electrophoresis data was processed using Attagraph software (Attagene).
SMILES,outcome,AC50
CC(C)C1CCC(Cc2ccc(Cl)cc2)C1(O)Cn1cncn1 (stereo not given),inactive,–
CC(C)(C)c1cc(O)ccc1O,–,43.8 µM (active)
C[C@]12CCC(=O)C[C@@H]1CC[C@@H]1[C@@H]2CC[C@]2(C)[C@@H](O)CC[C@@H]12,inactive,–
Oc1ccc(-c2ccccc2)cc1,–,2.6 µM (active) and 1.43 µM (active)
O=S(=O)(c1ccc(Cl)cc1)c1ccc(Cl)cc1,inactive,–
CC12CC1(C)C(=O)N(c1cc(Cl)cc(Cl)c1)C2=O (stereo not given),inactive,–
CC(=O)C=C(C)C,inactive,46.7 µM (active)
CC(C)(C)CC(C)(C)c1ccc(O)cc1,inactive,–
C[C@]12CC[C@H](O)CC1=CC[C@@H]1[C@@H]2CC[C@]2(C)C(=O)CC[C@@H]12,–,2.39 µM (active) and 1.46 µM (active)
COP(=O)(OC)O/C(=C\Cl)c1cc(Cl)c(Cl)cc1Cl,inactive,–
C[C@H]1CCCC(=O)CCC/C=C/c2cc(O)cc(O)c2C(=O)O1,–,24.6 nM (active) and 6.41 nM (active)
CC1(C)CCC(Cc2ccc(Cl)cc2)C1(O)Cn1cncn1 (stereo not given),inactive,–
Clc1ccc(C2(Cn3cncn3)CC(Br)CO2)c(Cl)c1 (stereo not given),inactive,37.4 µM (active)
